Assay results: PubChem BioAssay AID1159580 (chemical genetic matrix, 2015)
Among all 5,500 compounds or so, about 2,000 (36%) were called active. Inconclusive results (about 18%) are left out. Some of the results follow. Unmarked numbers belong to inactive results. Rule as the data show it: active = normalized growth mostly below about 0.91 (no sharp cut-off); inconclusive = no clear call, values can overlap the other calls; inactive = mostly above about 0.92.

Experiment: chemical genetic growth profiling, strain panel (AID 1159580);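 also: tested at 20 µM; growth read once vehicle control cultures reached saturation at 30 °C; 1 = growth at the plate median or of vehicle wells; lower values mean less growth of the strain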
Conditions: growth OD

In the case of `CCC(=O)OCC(=O)C1(OC(=O)CC)C(C)CC2C3CCC4=CC(=O)C=CC4(C)C3(Cl)C(O)CC21C` (configuration not stated), the normalized growth (S. cerevisiae deletion strains, locus YJR043C, strain POL32, stronger effect = lower value) is reported as 1.03, the normalized growth (S. cerevisiae deletion strains, locus YJR066W, strain TOR1, stronger effect = lower value) is reported as 0.995 and the normalized growth (S. cerevisiae deletion strains, locus YKL009W, strain mrt4, stronger effect = lower value) is reported as 1. The normalized growth (S. cerevisiae deletion strains, locus YKL068W, stronger effect = lower value) was 0.989, the normalized growth (S. cerevisiae deletion strains, locus YKL085W, strain MDH1 (second series), stronger effect = lower value) was 0.997 and the normalized growth (S. cerevisiae deletion strains, locus YKL085W, strain MDH1, stronger effect = lower value) was 0.997. The normalized growth (S. cerevisiae deletion strains, locus YKL160W, strain elf1, stronger effect = lower value) was 0.964, the normalized growth (S. cerevisiae deletion strains, locus YKR001C, strain vps1, stronger effect = lower value) was 0.992 and the normalized growth (S. cerevisiae deletion strains, locus YKR026C, strain gcn3, stronger effect = lower value) was 0.983. The normalized growth (S. cerevisiae deletion strains, locus YKR091W, strain srl3, stronger effect = lower value) was 0.983, the normalized growth (S. cerevisiae deletion strains, locus YLL001W, strain dnm1, stronger effect = lower value) was 0.927 and the normalized growth (S. cerevisiae deletion strains, locus YLL026W, stronger effect = lower value) was 0.989. It also gave a normalized growth (S. cerevisiae deletion strains, locus YLL041C, strain sdh2, stronger effect = lower value) of 0.977, a normalized growth (S. cerevisiae deletion strains, locus YLR027C, strain aat2, stronger effect = lower value) of 0.962 and a normalized growth (S. cerevisiae deletion strains, locus YLR039C, strain RIC1, stronger effect = lower value) of 1.02. The normalized growth (S. cerevisiae deletion strains, locus YLR058C, strain SHM2, stronger effect = lower value) was 1.02, the normalized growth (S. cerevisiae deletion strains, locus YLR102C, strain apc9, stronger effect = lower value) was 0.994 and the normalized growth (S. cerevisiae deletion strains, locus YLR113W, strain HOG1, stronger effect = lower value) was 1.07. For the same compound, the normalized growth (S. cerevisiae deletion strains, locus YLR221C, strain rsa3, stronger effect = lower value) was 1.01, the normalized growth (S. cerevisiae deletion strains, locus YLR258W, strain gsy2, stronger effect = lower value) was 0.993 and the normalized growth (S. cerevisiae deletion strains, locus YLR262C, strain YPT6 (second series), stronger effect = lower value) was 0.915. The normalized growth (S. cerevisiae deletion strains, locus YLR262C, strain YPT6, stronger effect = lower value) was 1.07, the normalized growth (S. cerevisiae deletion strains, locus YLR268W, strain sec22, stronger effect = lower value) was 0.985 and the normalized growth (S. cerevisiae deletion strains, locus YLR320W, strain mms22, stronger effect = lower value) was 0.983. It also gave a normalized growth (S. cerevisiae deletion strains, locus YLR330W, strain CHS5, stronger effect = lower value) of 1.02, a normalized growth (S. cerevisiae deletion strains, locus YLR342W, strain FKS1 (second series), stronger effect = lower value) of 1.05 and a normalized growth (S. cerevisiae deletion strains, locus YLR342W, strain FKS1, stronger effect = lower value) of 0.977. The normalized growth (S. cerevisiae deletion strains, locus YLR357W, strain rsc2, stronger effect = lower value) was 1.03, the normalized growth (S. cerevisiae deletion strains, locus YLR370C, strain arc18, stronger effect = lower value) was 0.963 and the normalized growth (S. cerevisiae deletion strains, locus YLR371W, strain rom2, stronger effect = lower value) was 0.992. It also gave a normalized growth (S. cerevisiae deletion strains, locus YLR384C, strain iki3, stronger effect = lower value) of 0.958, a normalized growth (S. cerevisiae deletion strains, locus YLR418C, strain cdc73, stronger effect = lower value) of 0.984 and a normalized growth (S. cerevisiae deletion strains, locus YML016C, strain PPZ1, stronger effect = lower value) of 1.02. For the same compound, the normalized growth (S. cerevisiae deletion strains, locus YML032C, strain rad52, stronger effect = lower value) was 0.994, the normalized growth (S. cerevisiae deletion strains, locus YML120C, strain ndi1, stronger effect = lower value) was 0.958 and the normalized growth (S. cerevisiae deletion strains, locus YML124C, strain tub3, stronger effect = lower value) was 0.985. The normalized growth (S. cerevisiae deletion strains, locus YMR058W, strain fet3, stronger effect = lower value) was 0.986, the normalized growth (S. cerevisiae deletion strains, locus YMR078C, strain ctf18, stronger effect = lower value) was 0.992 and the normalized growth (S. cerevisiae deletion strains, locus YMR125W, strain sto1, stronger effect = lower value) was 0.988. It also gave a normalized growth (S. cerevisiae deletion strains, locus YMR129W, stronger effect = lower value) of 0.976, a normalized growth (S. cerevisiae deletion strains, locus YMR205C, strain PFK2, stronger effect = lower value) of 0.965 and a normalized growth (S. cerevisiae deletion strains, locus YMR223W, strain ubp8, stronger effect = lower value) of 1. For the same compound, the normalized growth (S. cerevisiae deletion strains, locus YMR231W, strain pep5, stronger effect = lower value) was 0.971, the normalized growth (S. cerevisiae deletion strains, locus YMR307W, strain GAS1, stronger effect = lower value) was 1.09 and the normalized growth (S. cerevisiae deletion strains, locus YNL067W, strain RPL9B, stronger effect = lower value) was 0.996. The normalized growth (S. cerevisiae deletion strains, locus YNL071W, strain lat1, stronger effect = lower value) was 0.989, the normalized growth (S. cerevisiae deletion strains, locus YNL183C, strain NPR1, stronger effect = lower value) was 0.983 and the normalized growth (S. cerevisiae deletion strains, locus YNL209W, strain ssb2, stronger effect = lower value) was 0.997. It also gave a normalized growth (S. cerevisiae deletion strains, locus YNL233W, strain BNI4, stronger effect = lower value) of 1, a normalized growth (S. cerevisiae deletion strains, locus YNL248C, strain rpa49, stronger effect = lower value) of 0.973 and a normalized growth (S. cerevisiae deletion strains, locus YNL250W, strain rad50, stronger effect = lower value) of 1. It also gave a normalized growth (S. cerevisiae deletion strains, locus YNL271C, strain bni1, stronger effect = lower value) of 0.988, a normalized growth (S. cerevisiae deletion strains, locus YNL298W, strain CLA4, stronger effect = lower value) of 0.991 and a normalized growth (S. cerevisiae deletion strains, locus YNL307C, strain MCK1, stronger effect = lower value) of 0.981. The normalized growth (S. cerevisiae deletion strains, locus YNL322C, strain KRE1 (second series), stronger effect = lower value) was 0.971, the normalized growth (S. cerevisiae deletion strains, locus YNR049C, strain mso1, stronger effect = lower value) was 0.982 and the normalized growth (S. cerevisiae deletion strains, locus YNR052C, strain pop2, stronger effect = lower value) was 0.994. The normalized growth (S. cerevisiae deletion strains, locus YOL012C, strain htz1) was 1.1, the normalized growth (S. cerevisiae deletion strains, locus YOL147C, strain pex11, stronger effect = lower value) was 0.986 and the normalized growth (S. cerevisiae deletion strains, locus YOR001W, strain rrp6, stronger effect = lower value) was 0.952. For the same compound, the normalized growth (S. cerevisiae deletion strains, locus YOR061W, strain CKA2, stronger effect = lower value) was 1.02, the normalized growth (S. cerevisiae deletion strains, locus YOR069W, strain VPS5, stronger effect = lower value) was 1.01 and the normalized growth (S. cerevisiae deletion strains, locus YOR070C, strain gyp1, stronger effect = lower value) was 0.996. It also gave a normalized growth (S. cerevisiae deletion strains, locus YOR080W, strain dia2, stronger effect = lower value) of 0.954, a normalized growth (S. cerevisiae deletion strains, locus YOR083W, strain WHI5, stronger effect = lower value) of 0.946 and a normalized growth (S. cerevisiae deletion strains, locus YOR106W, strain vam3, stronger effect = lower value) of 0.931. It also gave a normalized growth (S. cerevisiae deletion strains, locus YOR136W, strain idh2, stronger effect = lower value) of 0.979, a normalized growth (S. cerevisiae deletion strains, locus YOR144C, strain elg1, stronger effect = lower value) of 0.991 and a normalized growth (S. cerevisiae deletion strains, locus YOR184W, strain ser1, stronger effect = lower value) of 0.986. The normalized growth (S. cerevisiae deletion strains, locus YOR231W, strain MKK1, stronger effect = lower value) was 1.05, the normalized growth (S. cerevisiae deletion strains, locus YOR265W, strain rbl2, stronger effect = lower value) was 0.985 and the normalized growth (S. cerevisiae deletion strains, locus YOR270C, strain vph1, stronger effect = lower value) was 0.757 (active). For the same compound, the normalized growth (S. cerevisiae deletion strains, locus YOR290C, strain snf2, stronger effect = lower value) was 1, the normalized growth (S. cerevisiae deletion strains, locus YOR316C, strain cot1, stronger effect = lower value) was 0.991 and the normalized growth (S. cerevisiae deletion strains, locus YPL051W, strain arl3, stronger effect = lower value) was 0.986. It also gave a normalized growth (S. cerevisiae deletion strains, locus YPL055C, strain LGE1, stronger effect = lower value) of 1.01, a normalized growth (S. cerevisiae deletion strains, locus YPL078C, strain atp4, stronger effect = lower value) of 0.921 and a normalized growth (S. cerevisiae deletion strains, locus YPL106C, strain sse1, stronger effect = lower value) of 1.06. The normalized growth (S. cerevisiae deletion strains, locus YPL240C, strain hsp82, stronger effect = lower value) was 0.976, the normalized growth (S. cerevisiae deletion strains, locus YPL241C, strain CIN2, stronger effect = lower value) was 1.02 and the normalized growth (S. cerevisiae deletion strains, locus YPL256C, strain CLN2, stronger effect = lower value) was 1.05. It also gave a normalized growth (S. cerevisiae deletion strains, locus YPR119W, strain clb2, stronger effect = lower value) of 0.988, a normalized growth (S. cerevisiae deletion strains, locus YPR141C, strain kar3, stronger effect = lower value) of 0.988 and a normalized growth (S. cerevisiae deletion strains, locus YPR163C, strain tif3, stronger effect = lower value) of 0.995. For the same compound, the normalized growth (S. cerevisiae deletion strains, locus YPR167C, strain met16, stronger effect = lower value) was 0.993, the normalized growth (S. cerevisiae deletion strains, strain wtn01, stronger effect = lower value) was 0.977 and the normalized growth (S. cerevisiae strains, strain wild type, stronger effect = lower value) was 1.02.
